Laboratory results from PubChem BioAssay (EPA / NIEHS).
The source made the active and inactive calls. Rule for the calls: active = hit-call score of the fitted dose curve at least 0.9, where 1 is the maximum; inactive = score below 0.9.

The compounds below were run against Hepatocyte nuclear factor 3-beta (Homo sapiens) (UniProt Q9Y261) (assay: ATG_FoxA2_CIS: Attagene CIS-FACTORIAL HepG2 Assay for human Forkhead box A2 (FOXA2) (AID 2282942)). Settings: HepG2 cis-reporter transcription factor activity, 24 h; actives raise or lower the signal.
Sequence of Hepatocyte nuclear factor 3-beta (Homo sapiens) (Q9Y261 whole entry, looked up): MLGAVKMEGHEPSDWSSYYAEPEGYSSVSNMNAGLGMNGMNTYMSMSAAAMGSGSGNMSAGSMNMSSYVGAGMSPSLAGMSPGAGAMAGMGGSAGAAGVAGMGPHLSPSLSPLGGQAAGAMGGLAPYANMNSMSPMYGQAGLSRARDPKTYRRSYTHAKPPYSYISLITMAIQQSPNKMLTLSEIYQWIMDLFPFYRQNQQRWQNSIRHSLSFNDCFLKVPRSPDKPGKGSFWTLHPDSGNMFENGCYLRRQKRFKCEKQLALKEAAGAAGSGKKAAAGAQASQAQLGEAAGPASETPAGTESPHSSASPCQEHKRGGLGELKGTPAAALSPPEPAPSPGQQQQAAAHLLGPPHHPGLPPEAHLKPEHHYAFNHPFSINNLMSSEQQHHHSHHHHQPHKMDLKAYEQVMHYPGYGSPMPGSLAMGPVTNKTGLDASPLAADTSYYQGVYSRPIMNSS
Procedure: ATG_CIS is a cell-based, multiplexed-readout assay that uses HepG2, a human liver cell line, with measurements taken at 24 hours after chemical dosing in a 24-well plate.ATG_FoxA2_CIS is one of 52 assay component(s) measured or calculated from the ATG_CIS assay. It is designed to make measurements of mRNA induction, a form of inducible reporter, as detected with fluorescence intensity signals by Reverse transcription polymerase chain reaction (RT-PCR) and Capillary electrophoresis technology.Data from the assay component ATG_FoxA2_CIS was analyzed into 1 assay endpoint. This assay endpoint, ATG_FoxA2_CIS, was analyzed with bidirectional fitting relative to DMSO as the negative control and baseline of activity. Using a type of inducible reporter, measures of mRNA for gain or loss-of-signal activity can be used to understand the reporter gene at the transcription factor-level as they relate to the gene FOXA2. Furthermore, this assay endpoint can be referred to as a primary readout, because this assay has produced multiple assay endpoints where this one serves a reporter gene function. To generalize the intended target to other relatable targets, this assay endpoint is annotated to the dna binding intended target family, where the subfamily is forkhead box protein.
Human liver HepG2 cells are transiently transfected with multiple reporter transcription units (MRTUs) in 6-well plates using FuGene 6 reagent (Roche; 3 ml FuGene/1 mg DNA). The MRTU constructs are regulated by a cis-regulating element (promoter). […] A major difference between the CIS and TRANS system is that in CIS activities of endogenous TFs are measured, whereas the TRANS assay evaluates changes in activities of exogenous, chimeric NR-Gal4 proteins. […] At the end of 24 hour incubation, total RNA was isolated using TriZol reagent (Invitrogen). The isolated RNA is then reverse-transcribed using oligo(dT) primer and Mo-MLV reverse transcriptase (Invitrogen) with DNAse I (Ambion) treatment for 30 min. The one-tenth of the produced cDNA was amplified by PCR using Taq DNA polymerase (Invitrogen) and two reporter sequence-specific primers. The PCR products were fluorescently labeled by primer extension with 6-arboxyfluorescein (6-FAM) 5'-labeled reporter sequence-specific primer (2 min at 95 C, 20 s at 68 C and 10 min at 72 C) and these products were digested with 5U of HpaI (New England Biolabs) for 2h at 37 C. The fragments were purified using Qiaquick PCR columns (Qiagen), analyzed on an ABI 3130xL genetic analyzer (Applied Biosystems) with peak positions identified by using a set of X-rhodamine (ROX)-labeled MapMarker1000 molecular weight standards (BioVentures). The raw capillary electrophoresis data was processed using Attagraph software (Attagene).

Structure (SMILES) | outcome | AC50
C=CC(=O)OCC(F)(F)C(F)(F)C(F)(F)COC(=O)C=C | inactive | 
Cc1cccc(C)n1 | inactive | 
CCCCCCCCCCCCCCCCC | inactive | 
COC(=O)c1ccc(C=O)cc1 | inactive | 
CCOC(=O)CC(=O)C(F)(F)C(F)(F)F | inactive | 
CC(C)C(=O)OCc1ccccc1 | inactive | 
O=S(=O)(Cl)C(F)(F)C(F)(F)C(F)(F)C(F)(F)C(F)(F)C(F)(F)C(F)(F)C(F)(F)F | inactive | 
C=CC(=O)OCCC(F)(F)C(F)(F)C(F)(F)C(F)(F)F | inactive | 
CCOC(C=C(C)CCC=C(C)C)OCC | inactive | 
CC1=CCC(=O)O1 | inactive | 
CNS(=O)(=O)C(F)(F)C(F)(F)C(F)(F)C(F)(F)C(F)(F)C(F)(F)C(F)(F)C(F)(F)F | inactive | 
CN(C)C(C)(C)CO | inactive | 
Nc1cc([N+](=O)[O-])cc(Cl)c1O | inactive | 
Cc1ccc(S(=O)(=O)C(I)I)cc1 |  | 43.7 µM (active)
F[Si-2](F)(F)(F)(F)F | inactive | 
OCCC(O)CO (stereo not given) | inactive | 
CCCCCCCCn1sc(Cl)c(Cl)c1=O |  | 8.19 µM (active)
O=S(=O)(O)CCC(F)(F)C(F)(F)C(F)(F)C(F)(F)F | inactive | 
O=c1[nH]cccc1O | inactive | 
CSc1ccc(Cl)cc1 | inactive | 

Structure (SMILES) | outcome | AC50
Cc1cc(C)c(O)c(C(C)(C)C)c1 | inactive | 
Cc1ccc(O)c(-n2nc3ccccc3n2)c1 | inactive | 
O=C(c1ccccc1)c1ccc(O)cc1O | inactive | 
Oc1ccc(C2(c3ccc(O)c(C4CCCCC4)c3)CCCCC2)cc1C1CCCCC1 |  | 60.1 µM (active)
CSc1ccc(O)cc1C | inactive | 
CC(C)=CCCC(C)O (stereo not given) | inactive | 
O=C1c2c(O)ccc(Nc3ccc(CCO)cc3)c2C(=O)c2c([N+](=O)[O-])ccc(O)c21 | inactive | 
CO[Si](CCCOCC1CO1)(OC)OC (stereo not given) | inactive | 
OCC(F)(F)C(F)(F)C(F)(F)C(F)(F)C(F)(F)C(F)(F)C(F)(F)C(F)(F)CO | inactive | 
Brc1ccccn1 | inactive | 
CC(C)CC=C(C=O)c1ccccc1 | inactive | 
CC(=O)CCC(C)C | inactive | 
CN(C(=O)C(F)(F)C(F)(F)C(F)(F)F)[Si](C)(C)C | inactive | 
COc1ccccc1C=O | inactive | 
CC1CCCCC1 | inactive | 
OCC1CCCO1 (stereo not given) | inactive | 
CCC/C=C/CO | inactive | 
Brc1nc2ccccc2s1 | inactive | 
CCN(CC)c1ccc(C=O)c(O)c1 | inactive | 
NS(=O)(=O)C(F)(F)C(F)(F)C(F)(F)C(F)(F)C(F)(F)C(F)(F)F | inactive | 
